Laboratory results as given in the supplement of paper PMC6897291.
Where a name gives a salt, the structure may show the parent alone.

What was measured:
U-2932 [1] = experiment: growth inhibition by drug alone (1 - RLU/untreated control) (fraction); higher = stronger inhibition; details: 177Lu-lilotomab satetraxetan 0 ug/ml
Procedure, shortened: (§1)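 With or without 18 h pretreatment by a radiolabelled anti-CD37 antibody conjugate (~600 MBq/mg; 0.5 µg/ml RIVA, 1 µg/ml U-2932), RIVA and U-2932 cells were washed and plated at 3,000 cells/well. Pre-printed compound doses were 10/100 nM for RIVA and 10/1,000 nM for U-2932. Growth inhibition uses RealTime-Glo RLU relative to the untreated no-drug wells. The calculation is 1 − RLU/mean of 48 such wells per plate, with reads daily from day 3 after 1 h at 37°C.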

RIVA [2] = experiment: as above; details: 177Lu-lilotomab satetraxetan 0 ug/ml
Procedure, shortened: as §1

U-2932 [3] = experiment: growth inhibition by drug plus 177Lu-lilotomab satetraxetan (1 - RLU/untreated control) (fraction); higher = stronger inhibition; details: 177Lu-lilotomab satetraxetan 1 ug/ml
Procedure, shortened: as §1

RIVA [4] = experiment: as above; details: 177Lu-lilotomab satetraxetan 0.5 ug/ml
Procedure, shortened: as §1

Structure (SMILES) | growth inhibition by drug alone (U-2932 [1]; 10 nM, time (day): 3) | growth inhibition by drug alone (U-2932 [1]; 10 nM, time (day): 4) | growth inhibition by drug alone (U-2932 [1]; 10 nM, time (day): 5) | growth inhibition by drug alone (U-2932 [1]; 10 nM, time (day): 6) | growth inhibition by drug alone (U-2932 [1]; 1000 nM, time (day): 3) | growth inhibition by drug alone (U-2932 [1]; 1000 nM, time (day): 4) | growth inhibition by drug alone (U-2932 [1]; 1000 nM, time (day): 5) | growth inhibition by drug alone (U-2932 [1]; 1000 nM, time (day): 6) | growth inhibition by drug alone (RIVA [2]; 10 nM, time (day): 3) | growth inhibition by drug alone (RIVA [2]; 10 nM, time (day): 4) | growth inhibition by drug alone (RIVA [2]; 10 nM, time (day): 5) | growth inhibition by drug alone (RIVA [2]; 10 nM, time (day): 6) | growth inhibition by drug alone (RIVA [2]; 100 nM, time (day): 3) | growth inhibition by drug alone (RIVA [2]; 100 nM, time (day): 4) | growth inhibition by drug alone (RIVA [2]; 100 nM, time (day): 5) | growth inhibition by drug alone (RIVA [2]; 100 nM, time (day): 6) | growth inhibition by drug plus 177Lu-lilotomab satetraxetan (U-2932 [3]; 10 nM, time (day): 3) | growth inhibition by drug plus 177Lu-lilotomab satetraxetan (U-2932 [3]; 10 nM, time (day): 4) | growth inhibition by drug plus 177Lu-lilotomab satetraxetan (U-2932 [3]; 10 nM, time (day): 5) | growth inhibition by drug plus 177Lu-lilotomab satetraxetan (U-2932 [3]; 10 nM, time (day): 6) | growth inhibition by drug plus 177Lu-lilotomab satetraxetan (U-2932 [3]; 1000 nM, time (day): 3) | growth inhibition by drug plus 177Lu-lilotomab satetraxetan (U-2932 [3]; 1000 nM, time (day): 4) | growth inhibition by drug plus 177Lu-lilotomab satetraxetan (U-2932 [3]; 1000 nM, time (day): 5) | growth inhibition by drug plus 177Lu-lilotomab satetraxetan (U-2932 [3]; 1000 nM, time (day): 6) | growth inhibition by drug plus 177Lu-lilotomab satetraxetan (RIVA [4]; 10 nM, time (day): 3) | growth inhibition by drug plus 177Lu-lilotomab satetraxetan (RIVA [4]; 10 nM, time (day): 4) | growth inhibition by drug plus 177Lu-lilotomab satetraxetan (RIVA [4]; 10 nM, time (day): 5) | growth inhibition by drug plus 177Lu-lilotomab satetraxetan (RIVA [4]; 10 nM, time (day): 6) | growth inhibition by drug plus 177Lu-lilotomab satetraxetan (RIVA [4]; 100 nM, time (day): 3) | growth inhibition by drug plus 177Lu-lilotomab satetraxetan (RIVA [4]; 100 nM, time (day): 4) | growth inhibition by drug plus 177Lu-lilotomab satetraxetan (RIVA [4]; 100 nM, time (day): 5) | growth inhibition by drug plus 177Lu-lilotomab satetraxetan (RIVA [4]; 100 nM, time (day): 6)
CN(C)c1nc(N(C)C)nc(N(C)C)n1 [Altretamine (Hexalen)] | -0.0883 | -0.0905 | -0.0583 | -0.058 | -0.122 | -0.0758 | -0.114 | 0.0216 | -0.25 | -0.257 | -0.29 | -0.318 | -0.545 | -0.424 | -0.488 | -0.694 | -0.146 | -0.0735 | -0.0141 | -0.0604 | -0.101 | -0.0503 | 0.00142 | 0.121 | – | – | – | – | – | – | – | –
COc1cccc2c1C(=O)c1c(O)c3c(c(O)c1C2=O)C[C@@](O)(C(=O)CO)C[C@@H]3O[C@H]1C[C@H](N)[C@@H](O)[C@H](C)O1 [Epirubicin Hydrochloride] | – | – | – | – | – | – | – | – | -0.0808 | 0.0051 | 0.0307 | 0.0473 | 0.436 | 0.719 | 0.848 | 0.91 | 0.24 | 0.323 | 0.39 | 0.484 | 0.965 | 0.977 | 0.982 | 0.986 | 0.734 | 0.792 | 0.829 | 0.863 | 0.887 | 0.93 | 0.949 | 0.967
COc1ccc(CCN2CCN(CCCc3ccccc3)CC2)cc1OC | – | – | – | – | – | – | – | – | -0.0905 | -0.186 | -0.542 | -0.55 | -0.612 | -0.501 | -0.797 | -0.809 | -0.0743 | -0.0209 | 0.0479 | 0.0237 | 0.0208 | 0.0062 | 0.0376 | 0.127 | 0.23 | 0.322 | 0.343 | 0.385 | 0.0167 | 0.137 | 0.119 | 0.162
CCOC(=O)C1=C[C@]2(CC)CCCN3CCc4c(n1c1ccccc41)[C@@H]32 [Vinpocetine (Cavinton)] | – | – | – | – | – | – | – | – | -0.107 | -0.13 | -0.129 | -0.167 | 0.0294 | -0.03 | -0.0621 | -0.112 | -0.0659 | -0.0355 | -0.00313 | 0.159 | 0.000715 | 0.0172 | 0.0304 | 0.134 | 0.457 | 0.533 | 0.549 | 0.545 | 0.362 | 0.396 | 0.4 | 0.377
COc1ccc(-c2ccc3c(N4CCOC[C@@H]4C)nc(N4CCOC[C@@H]4C)nc3n2)cc1CO | – | – | – | – | – | – | – | – | 0.0033 | -0.0925 | -0.125 | -0.292 | 0.617 | 0.609 | 0.575 | 0.472 | 0.124 | 0.14 | 0.163 | 0.253 | 0.899 | 0.893 | 0.902 | 0.923 | 0.495 | 0.529 | 0.545 | 0.545 | 0.749 | 0.763 | 0.762 | 0.744
O=C1c2ccccc2C(=O)c2c(NCCc3ccc(O)cc3)ccc(NCCc3ccc(O)cc3)c21 | -0.0815 | -0.112 | -0.157 | -0.425 | -0.127 | -0.129 | -0.138 | -0.403 | -0.237 | -0.358 | -0.539 | -0.808 | -0.77 | -0.807 | -0.893 | -1.08 | -0.127 | -0.0794 | -0.054 | -0.0701 | -0.11 | -0.0952 | -0.0582 | 0.044 | – | – | – | – | – | – | – | –
COc1cc2ncnc(Nc3ccc(Oc4ccccc4)cc3)c2cc1OC | – | – | – | – | – | – | – | – | 0.00348 | 0.0579 | -0.00953 | -0.188 | -0.0251 | 0.00379 | -0.0229 | -0.143 | 0.0456 | 0.0896 | 0.111 | 0.169 | -0.11 | 0.0137 | 0.0447 | 0.175 | 0.521 | 0.598 | 0.605 | 0.616 | 0.526 | 0.567 | 0.556 | 0.521
O=C(O)CC[C@H]1CC[C@@](c2cc(F)ccc2F)(S(=O)(=O)c2ccc(Cl)cc2)CC1 | 0.105 | 0.0715 | -0.0926 | -0.0883 | 0.0344 | 0.041 | -0.0603 | -0.0323 | 0.072 | 0.0162 | -0.0366 | -0.42 | -0.186 | -0.2 | -0.179 | -0.202 | 0.00844 | 0.0724 | 0.123 | 0.147 | 0.000893 | 0.0697 | 0.0856 | 0.142 | – | – | – | – | – | – | – | –
COc1cc2ncnc(Nc3ccc(F)c(Cl)c3)c2cc1OCCCN1CCOCC1 [Gefitinib (Iressa)] | 0.0523 | -0.0185 | -0.0608 | -0.248 | -0.147 | -0.0975 | -0.157 | -0.226 | -0.00639 | -0.111 | -0.168 | -0.438 | -0.234 | -0.33 | -0.334 | -0.479 | -0.0292 | -0.0156 | -0.0275 | 0.0384 | -0.218 | -0.0647 | -0.0381 | 0.0874 | – | – | – | – | – | – | – | –
